# PubChem BioAssay (NCATS)
# Where “and” joins values, the source holds several entries; their conditions need not be identical. Equal values may be shown once. Records with an inconclusive call do not appear. Where a call stands in place of a potency, no number is given. More than one record can exist for a structure, and the calls need not agree. Calls of active or inactive are those of the source. Calls come from the whole dose curve; as a rule, active = well fitted inhibition curve with a large enough effect; inconclusive = small, poorly fitted or top-dose-only effect; inactive = no such curve, though single readings can be large or run the other way.
# Target: M-phase phosphoprotein 8 (Homo sapiens) (UniProt Q99549)
# Experiment: qHTS Validation Assay for Inhibitors for MPP8 Chromodomain Interactions with Methylated Histone Tails (AID 488949); note: nearly all actives have a fitted effect of over 55% in size
# Settings: AlphaScreen MPP8 binding to H3K9me3 peptide; series mostly up to 57.1 µM
# From the text: As our understanding of epigenetics expands, it is becoming clear that players in this field are potential targets for drug development. This area of epigenetic therapy has established applications for the treatment of cancer and neurological diseases. We have been involved in this field for a number of years and have performed high-throughput screens to identify the first small molecule inhibitors of protein methyltransferases. These methyltransferases target multiple substrates, and thus regulate many arms of an epigenetic pathway. The methylation of different substrates often generates docking sites for effector proteins that harbor binding domains (chromo, tudor, PHD, MBT and ANK repeats). It has been proposed that the binding sites generated for different proteins by these post-translational modifcations mediate downstream effects on chromatin. Consistent with this theory, di- and tri-methylation of histone H3K9 facilitates the binding of heterochromatin protein HP1. The HP1 protein harbors a chromodomain that is responsible for the methyl-dependent interaction between HP1 and lysine 9 of histone H3. HP1 was first described in flies as a heterochromatin associated protein that can regulate gene silencing. It harbors a chromodomain that binds H3K9me3. In addition, it harbors a chromoshadow domain that interacts with a large number of proteins that are involved in heterochromatin formation and gene repression. There are three highly related HP1 isoforms. All three variants are associated with pericentric heterochromatin and it is not clear whether they have specific or redundant functions. MPP8 is also involved in the repression of gene in euchromatic regions (unpublished data) and like HP1 its chromodomain binds H3K9me3. MPP8 harbors an ankyrin repeat region that is likely involved in binding and recruiting interacting proteins with transcriptional repressive function, much like the chromoshadow domain of HP1 does. We hypothesize that by inhibiting specific protein-protein interactions we will be able to develop compounds that block a single arm of an epigenetic pathway. The specificity attained by blocking a single protein-protein interaction will be far greater than that attained by blocking the enzyme that regulates one of many interactions. Low-affinity protein-protein interactions (Kd in the single- to double-digit micromolar range) such as those discussed here have been very difficult to assay by traditional techniques such as fluorescence polarization or fluorescence resonance energy transfer. We have developed a sensitive chemiluminescence-based assay (Quinn, et al. 2009), which serves as the starting point for this project. The following is a validation assay to identify lead compounds that can block methyl-dependent protein-protein interactions (specifically MPP8), which can be used as probes to analyze these methyl-driven interactions and perhaps even developed into targeted epigenetic therapies. Assay Provider: Mark T. Bedford, MD Anderson Screening Center PI: Austin, C.P. Screening Center: NIH Chemical Genomics Center [NCGC]
# To each well, 2 uL of MPP8 protein (final 50 nM) and 1 uL biotinylated histone peptide trimethylated at Lys9 [b-H3(1-18)K9me3] (final 50 nM) was added in 1x PBS buffer, pH 7.4, containing 0.01% Tween-20 using a nanoliter dispenser. Formation of a protein-peptide complex proceeded at room temperature for 30 min. A Kalypsys pin-tool was employed to transfer 23 nL of library compound solution in DMSO to each well. Aurintricarboxylic acid (ATA) was used as an intraplate control with a 12-point titration in duplicate. Following a 30 min incubation of the protein-peptide complex with compounds at room temperature, a mixture of 40 ug/mL each streptavidin-coated donor and nickel chelate acceptor AlphaScreen beads (final 10 ug/mL) was added in a 1 uL dispense for a final volume of 4 uL. Plates were incubated protected from the light for 30 min at room temperature. […]
# Potency is the fitted concentration of half-maximal effect.
# M-phase phosphoprotein 8 (Homo sapiens), sequence (Q99549 whole entry, looked up): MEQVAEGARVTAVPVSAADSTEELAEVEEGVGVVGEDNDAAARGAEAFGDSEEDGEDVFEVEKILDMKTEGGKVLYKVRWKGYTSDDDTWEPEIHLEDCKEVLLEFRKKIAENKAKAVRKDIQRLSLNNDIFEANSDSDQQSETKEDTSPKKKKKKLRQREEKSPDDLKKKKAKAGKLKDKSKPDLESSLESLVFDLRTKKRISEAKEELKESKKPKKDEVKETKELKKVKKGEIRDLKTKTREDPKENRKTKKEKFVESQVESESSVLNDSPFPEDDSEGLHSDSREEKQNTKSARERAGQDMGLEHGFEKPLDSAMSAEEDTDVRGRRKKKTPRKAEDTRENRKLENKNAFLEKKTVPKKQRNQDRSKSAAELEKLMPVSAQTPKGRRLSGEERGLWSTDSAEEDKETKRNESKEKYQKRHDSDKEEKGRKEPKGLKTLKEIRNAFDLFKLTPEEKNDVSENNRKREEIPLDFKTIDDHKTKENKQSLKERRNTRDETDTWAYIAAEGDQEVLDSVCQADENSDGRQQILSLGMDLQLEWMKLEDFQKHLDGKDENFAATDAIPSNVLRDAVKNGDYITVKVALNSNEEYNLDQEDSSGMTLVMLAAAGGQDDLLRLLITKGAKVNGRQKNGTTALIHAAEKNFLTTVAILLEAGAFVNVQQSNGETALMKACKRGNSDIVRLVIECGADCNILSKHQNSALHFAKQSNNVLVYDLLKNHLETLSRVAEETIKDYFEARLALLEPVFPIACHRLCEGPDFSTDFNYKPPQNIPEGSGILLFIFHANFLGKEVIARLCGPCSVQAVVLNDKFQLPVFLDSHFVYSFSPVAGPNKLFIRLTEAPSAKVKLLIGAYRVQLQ
row,SMILES,Potency
1,CC#C[C@]1(O)CC[C@H]2[C@@H]3CCC4=CC(=O)CCC4=C3[C@@H](c3ccc(N(C)C)cc3)C[C@@]21C,11.9 µM (active)
2,O=C(Nc1ccc([N+](=O)[O-])cc1Cl)c1cc(Cl)ccc1O,inactive
3,Cn1ccc2cc3c(cc21)CCN3C(=O)Nc1cccnc1,39.8 µM (active) and inactive
4,CC12CC3CC(C)(C1)CC(N)(C3)C2,inactive
5,NCCS(=O)(=O)O,inactive
6,COc1cc2nc(N(C)CCCNC(=O)C3CCCO3)nc(N)c2cc1OC (stereo not given),inactive
7,Cn1cnc2c1c(=O)[nH]c(=O)n2C,inactive
8,Nc1ccn([C@H]2CC[C@@H](CO)O2)c(=O)n1,inactive
9,NS(=O)(=O)c1cc2c(cc1Cl)NCNS2(=O)=O,inactive
10,CNCCCC12CCC(c3ccccc31)c1ccccc12,inactive
11,CCC1(C)CC(=O)NC1=O (stereo not given),inactive
12,CN1CCC(=C2c3ccccc3CC(=O)c3sccc32)CC1,inactive
13,CN(C)c1nc(N(C)C)nc(N(C)C)n1,inactive
14,Clc1ccc(C(c2ccccc2Cl)C(Cl)Cl)cc1 (stereo not given),inactive
15,Clc1ccccc1C(c1ccccc1)(c1ccccc1)n1ccnc1,inactive
16,CC(C)Cc1ccc(C(C)C(=O)O)cc1 (stereo not given),inactive
17,Cc1cn([C@H]2C[C@H](N=[N+]=[N-])[C@@H](CO)O2)c(=O)[nH]c1=O,inactive
18,O=C(c1ccc(OCCN2CCCCC2)cc1)c1c(-c2ccc(O)cc2)sc2cc(O)ccc12,20 µM (active)
19,CN1CCN(CCCN2c3ccccc3Sc3ccc(Cl)cc32)CC1,25.1 µM (active) and 15 µM (active)
20,CS(=O)(=O)Nc1ccc([N+](=O)[O-])cc1Oc1ccccc1,inactive

row,SMILES,Potency
1,CC(C)NCC(O)c1ccc(O)c(O)c1 (stereo not given),inactive
2,CCCCc1oc2ccccc2c1C(=O)c1cc(I)c(OCCN(CC)CC)c(I)c1,inactive
3,Nc1nc2c(ncn2COC(CO)CO)c(=O)[nH]1,inactive
4,CCC1(c2ccccc2)C(=O)NCNC1=O,inactive
5,COc1ccccc1OCCNCC(O)COc1cccc2[nH]c3ccccc3c12 (stereo not given),inactive
6,COc1ccc(C2CNC(=O)C2)cc1OC1CCCC1 (stereo not given),inactive
7,CN1C(C(=O)Nc2ccccn2)=C(O)c2ccccc2S1(=O)=O,inactive
8,CN(Cc1cnc2nc(N)nc(N)c2n1)c1ccc(C(=O)N[C@@H](CCC(=O)O)C(=O)O)cc1,79.4 µM (active) and inactive
9,COc1cc2c(c(OC)c1OC)-c1ccc(OC)c(=O)cc1[C@@H](NC(C)=O)CC2,inactive
10,CN1CCN2c3ccccc3Cc3ccccc3C2C1 (stereo not given),inactive
11,COc1ccccc1OCC(O)CN1CCN(CC(=O)Nc2c(C)cccc2C)CC1 (stereo not given),inactive
12,Cc1ccc(C(=O)Nc2ccc(S(=O)(=O)O)c3cc(S(=O)(=O)O)cc(S(=O)(=O)O)c23)cc1NC(=O)c1cccc(NC(=O)Nc2cccc(C(=O)Nc3cc(C(=O)Nc4ccc(S(=O)(=O)O)c5cc(S(=O)(=O)O)cc(S(=O)(=O)O)c45)ccc3C)c2)c1,8.91 µM (active) and 1.89 µM (active)
13,CCN1CCCC1CNC(=O)c1cc(S(=O)(=O)CC)c(N)cc1OC (stereo not given),inactive
14,CN(C)CCC=C1c2ccccc2C=Cc2ccccc21,inactive
15,O=C(c1ccc(F)cc1)C1CCN(CCn2c(=O)[nH]c3ccccc3c2=O)CC1,inactive
16,Cn1c(=O)c2c(ncn2C)n(C)c1=O,inactive
17,CC(C)NCC(O)COc1ccc(CCOCC2CC2)cc1 (stereo not given),inactive
18,COc1cc2nc(N3CCN(C(=O)C4COc5ccccc5O4)CC3)nc(N)c2cc1OC (stereo not given),inactive
19,Clc1ccc2c(c1)C(N1CCNCC1)=Nc1ccccc1O2,inactive
20,CCOC(=O)C(C)(C)Oc1ccc(Cl)cc1,inactive
